Here are results for five compounds from PubChem BioAssay.

The source made the active and inactive calls.

Assay [1] deals with PRMT1 (protein arginine N-methyltransferase 1). In words: small molecules binding arginine methyltransferase PRMT1 – biochemical, small-molecule microarray, 635 nm fluorescence, primary screen (AID 1088).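 Also: binding of Prmt1 protein to compounds spotted on small-molecule microarray slides.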 The conditions noted are these: higher = more signal.
Assay [2] is described as follows: growth effects on S. cerevisiae YJM789 – YJM789 clinical isolate, OD600, 24 h, basal, primary screen (AID 1089).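 Also: growth of clinical yeast isolate S. cerevisiae YJM 789 seeded 1000 cells per well; test concentration not given here.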 The conditions noted are these: higher = more signal, called active from +8 up or from −8 down.
Assay [3] is described as follows: S. pombe growth modifiers, basal conditions – strain 972, OD600, 24 h, no modulator, primary screen (AID 1090).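 Also: basal condition with compound alone and no growth modifier present; test concentration not given here.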 The conditions noted are these: S. pombe 972 growth, higher = more signal, called active from +8 up or from −8 down.
Assay [4] can be described thus: budding yeast growth modifiers under rapamycin – strain BY4716, OD600, 96 h, primary screen (AID 1091). Also: test concentration not given here. The settings on record: S. cerevisiae BY4716 + rapamycin, higher = more signal, called active from +8 up or from −8 down.
In assay [5] the target is Torsin-1A-interacting protein 2 (Homo sapiens) (UniProt Q8NFQ8). In words: small molecules binding lysate-expressed LULL1 – cell lysate, human LULL1 lysate, 635/667 nm fluorescence, primary screen (AID 1092).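 Also: probe is lysate of COS7 cells overexpressing human LULL1; score merges per-feature 667 nm fluorescence with signal-to-noise.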 The conditions noted are these: small-molecule microarray, hLULL1 lysate binding, 635 nm fluorescence; higher = more signal.
A short description of assay [6]: optical density change of DRC41 E. coli – strain DRC41, OD650, 24 h, E. coli filamentation project, primary screen (AID 1093).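 Also: MC1000 strain lacking acrAB efflux and sulA so SOS filamentation is blocked; test concentration not given here.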 The settings on record: E. coli DRC41 growth, higher = more signal, called active from +8 up or from −8 down.
Assay [7] in a line: probe aLefty2 binding to arrayed compounds – biochemical, biotinylated probe, 635/667 nm fluorescence, primary screen (AID 1094).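 Also: score merges spot fluorescence near 667 nm with spot signal-to-noise ratio.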 The settings on record: small-molecule microarray, higher = more signal.
Assay [8] relates to Noggin (protein binding on small-molecule microarray). In words: small molecules binding Noggin protein – biochemical, 635/667 nm fluorescence, primary screen (AID 1095).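 Also: score merges 667 nm feature fluorescence with signal to noise over triplicate slides.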 The settings on record: 635 nm fluorescence, higher = more signal.
The target in assay [9] is Neurogenic locus notch homolog protein 3 (Homo sapiens) (UniProt Q9UM47). In words: small molecules binding NOTCH3 protein – biochemical, 635/667 nm fluorescence, primary screen (AID 1096). The conditions noted are these: small-molecule microarray, 635 nm fluorescence, higher = more signal.
Assay [10] in a line: probe aEGFR binding to arrayed compounds – biochemical, biotinylated probe, 635/667 nm fluorescence, primary screen (AID 1097).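 Also: probe is a biotinylated anti-EGFR antibody binding compounds printed on slides; score combines fluorescence near 667 nm and signal to noise of each spot.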 The conditions noted are these: small-molecule microarray, higher = more signal.
Assay [11] deals with Plasmodium falciparum Sir2 (PF13_0152, Sir2A). In words: Plasmodium falciparum Sir2A binding compounds – biochemical, small-molecule microarray, 635 nm fluorescence, primary screen (AID 1098).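 Also: score merges spot fluorescence intensity with its signal-to-noise ratio.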 The settings on record: fluorescence 635 nm, higher = more signal.
A short description of assay [12]: probe aDKK1 binding to arrayed compounds – biochemical, biotinylated probe, 635/667 nm fluorescence, primary screen (AID 1099).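 Also: score merges 667nm spot fluorescence with signal to noise across triplicate slides; reference of the scale not given here.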 The conditions noted are these: small-molecule microarray, higher = more signal.
The nature of assay [13]: probe aCHRDL2 binding to arrayed compounds – biochemical, biotinylated probe, 635/667 nm fluorescence, primary screen (AID 1100). The settings on record: small-molecule microarray, higher = more signal.
Assay [14] can be described thus: change in splice reporter luminescence, either direction, cell-based, HEK293, spliceosome inhibition project, primary screen (AID 1101).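 Also: HEK293 cells carrying a splicing-competent luciferase reporter gene; test concentration not given here.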 The conditions noted are these: HEK293 splicing luciferase reporter, 24 h, higher = more signal, called active from +8 up or from −8 down. (In general: Reporter assays use an easily measured gene product as a stand-in for the process of interest.)

Assay [15] has as its target Fibroblast growth factor 10 (Homo sapiens) (UniProt O15520). In words: compounds binding fibroblast growth factor 10 – biochemical, small-molecule microarray, 635 nm fluorescence, primary screen (AID 1102). The settings on record: FGF10 binding, fluorescence 635 nm, higher = more signal.
The subject of assay [16] is glycogen synthase kinase-3 (GSK3A per assay name; protocol says GSK3B). In words: compounds binding glycogen synthase kinase-3 – biochemical, small-molecule microarray, 635 nm fluorescence, GSK3A, primary screen (AID 1103). Also: the record names both GSK3A and GSK3B. The conditions noted are these: fluorescence 635 nm, higher = more signal.
Assay [17] has as its target Epidermal growth factor receptor (Homo sapiens) (UniProt P00533). In words: compounds binding epidermal growth factor receptor – biochemical, small-molecule microarray, 635 nm fluorescence, primary screen (AID 1104).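 Also: score merges 667 nm emission intensity with spot signal to noise over triplicate slides.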 The conditions noted are these: EGFR binding, higher = more signal.
The target in assay [18] is Follistatin-related protein 3 (Homo sapiens) (UniProt O95633). In words: compounds binding follistatin-related protein 3 – biochemical, small-molecule microarray, 635 nm fluorescence, primary screen (AID 1105).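 Also: score merges emission near 667 nm and signal to noise per printed spot across three slides.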 The settings on record: FSTL3 binding, higher = more signal.
Assay [19] addresses Dickkopf-related protein 1 (Homo sapiens) (UniProt O94907). In words: small molecules binding DKK1 protein – biochemical, small-molecule microarray, 635 nm fluorescence scan, primary screen (AID 1106).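 Also: score merges emission near 667 nm with signal to noise over three replicate slides.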 The conditions noted are these: higher = more signal.
Assay [20] deals with Inhibin beta A chain (activin A). In words: small molecules binding activin A – biochemical, small-molecule microarray, 635 nm fluorescence scan, primary screen (AID 1107).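 Also: mouse activin A protein probed at 4.33 µg/mL on printed slides; score merges bound-protein fluorescence near 667 nm with spot signal-to-noise.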 The conditions noted are these: INHBA, higher = more signal.

Chain of Epidermal growth factor receptor (Homo sapiens) (P00533 whole entry, looked up): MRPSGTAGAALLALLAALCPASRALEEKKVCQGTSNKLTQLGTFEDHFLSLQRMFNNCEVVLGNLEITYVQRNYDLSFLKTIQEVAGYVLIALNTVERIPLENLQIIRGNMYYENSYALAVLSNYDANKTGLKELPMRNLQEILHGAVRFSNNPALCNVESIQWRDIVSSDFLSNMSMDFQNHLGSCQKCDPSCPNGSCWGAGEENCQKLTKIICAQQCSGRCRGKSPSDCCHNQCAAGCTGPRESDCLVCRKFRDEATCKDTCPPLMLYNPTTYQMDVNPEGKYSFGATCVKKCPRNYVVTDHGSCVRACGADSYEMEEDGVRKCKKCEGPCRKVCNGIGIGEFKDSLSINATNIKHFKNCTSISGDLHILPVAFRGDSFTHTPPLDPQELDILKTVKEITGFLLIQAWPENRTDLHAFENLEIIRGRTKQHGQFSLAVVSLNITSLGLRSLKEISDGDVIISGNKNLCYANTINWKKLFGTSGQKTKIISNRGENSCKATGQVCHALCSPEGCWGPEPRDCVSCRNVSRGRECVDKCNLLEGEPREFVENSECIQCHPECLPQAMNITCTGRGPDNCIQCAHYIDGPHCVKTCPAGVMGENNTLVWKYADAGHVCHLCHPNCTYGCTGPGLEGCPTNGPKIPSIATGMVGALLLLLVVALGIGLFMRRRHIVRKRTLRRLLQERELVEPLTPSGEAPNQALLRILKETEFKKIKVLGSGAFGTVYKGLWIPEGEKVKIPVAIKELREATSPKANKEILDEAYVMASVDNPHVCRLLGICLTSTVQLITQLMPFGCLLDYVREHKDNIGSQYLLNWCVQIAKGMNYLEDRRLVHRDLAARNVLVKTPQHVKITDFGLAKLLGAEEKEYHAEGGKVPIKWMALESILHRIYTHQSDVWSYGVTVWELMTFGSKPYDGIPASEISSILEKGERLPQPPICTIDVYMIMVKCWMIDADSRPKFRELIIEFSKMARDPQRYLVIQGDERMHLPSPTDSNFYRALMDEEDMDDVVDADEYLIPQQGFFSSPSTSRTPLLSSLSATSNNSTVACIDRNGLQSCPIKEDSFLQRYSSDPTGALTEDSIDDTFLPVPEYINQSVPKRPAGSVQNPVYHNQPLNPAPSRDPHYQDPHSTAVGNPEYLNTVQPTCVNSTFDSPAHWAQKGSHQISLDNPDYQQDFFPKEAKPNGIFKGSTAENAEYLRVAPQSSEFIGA
Chain of Fibroblast growth factor 10 (Homo sapiens) (O15520 whole entry, looked up): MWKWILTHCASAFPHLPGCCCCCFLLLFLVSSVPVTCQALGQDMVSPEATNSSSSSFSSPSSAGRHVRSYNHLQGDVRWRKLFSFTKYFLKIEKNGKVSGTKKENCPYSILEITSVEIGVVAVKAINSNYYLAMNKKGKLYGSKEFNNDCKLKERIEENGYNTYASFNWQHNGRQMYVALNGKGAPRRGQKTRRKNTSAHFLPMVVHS
Chain of Dickkopf-related protein 1 (Homo sapiens) (O94907 whole entry, looked up): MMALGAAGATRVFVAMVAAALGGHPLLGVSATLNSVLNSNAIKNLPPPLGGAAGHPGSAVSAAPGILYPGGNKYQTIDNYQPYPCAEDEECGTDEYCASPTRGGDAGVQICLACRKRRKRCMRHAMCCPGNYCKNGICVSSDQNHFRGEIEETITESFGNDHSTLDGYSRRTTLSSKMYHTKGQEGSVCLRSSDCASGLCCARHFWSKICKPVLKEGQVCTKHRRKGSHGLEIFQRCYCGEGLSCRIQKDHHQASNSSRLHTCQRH
Chain of Neurogenic locus notch homolog protein 3 (Homo sapiens) (Q9UM47 whole entry, looked up): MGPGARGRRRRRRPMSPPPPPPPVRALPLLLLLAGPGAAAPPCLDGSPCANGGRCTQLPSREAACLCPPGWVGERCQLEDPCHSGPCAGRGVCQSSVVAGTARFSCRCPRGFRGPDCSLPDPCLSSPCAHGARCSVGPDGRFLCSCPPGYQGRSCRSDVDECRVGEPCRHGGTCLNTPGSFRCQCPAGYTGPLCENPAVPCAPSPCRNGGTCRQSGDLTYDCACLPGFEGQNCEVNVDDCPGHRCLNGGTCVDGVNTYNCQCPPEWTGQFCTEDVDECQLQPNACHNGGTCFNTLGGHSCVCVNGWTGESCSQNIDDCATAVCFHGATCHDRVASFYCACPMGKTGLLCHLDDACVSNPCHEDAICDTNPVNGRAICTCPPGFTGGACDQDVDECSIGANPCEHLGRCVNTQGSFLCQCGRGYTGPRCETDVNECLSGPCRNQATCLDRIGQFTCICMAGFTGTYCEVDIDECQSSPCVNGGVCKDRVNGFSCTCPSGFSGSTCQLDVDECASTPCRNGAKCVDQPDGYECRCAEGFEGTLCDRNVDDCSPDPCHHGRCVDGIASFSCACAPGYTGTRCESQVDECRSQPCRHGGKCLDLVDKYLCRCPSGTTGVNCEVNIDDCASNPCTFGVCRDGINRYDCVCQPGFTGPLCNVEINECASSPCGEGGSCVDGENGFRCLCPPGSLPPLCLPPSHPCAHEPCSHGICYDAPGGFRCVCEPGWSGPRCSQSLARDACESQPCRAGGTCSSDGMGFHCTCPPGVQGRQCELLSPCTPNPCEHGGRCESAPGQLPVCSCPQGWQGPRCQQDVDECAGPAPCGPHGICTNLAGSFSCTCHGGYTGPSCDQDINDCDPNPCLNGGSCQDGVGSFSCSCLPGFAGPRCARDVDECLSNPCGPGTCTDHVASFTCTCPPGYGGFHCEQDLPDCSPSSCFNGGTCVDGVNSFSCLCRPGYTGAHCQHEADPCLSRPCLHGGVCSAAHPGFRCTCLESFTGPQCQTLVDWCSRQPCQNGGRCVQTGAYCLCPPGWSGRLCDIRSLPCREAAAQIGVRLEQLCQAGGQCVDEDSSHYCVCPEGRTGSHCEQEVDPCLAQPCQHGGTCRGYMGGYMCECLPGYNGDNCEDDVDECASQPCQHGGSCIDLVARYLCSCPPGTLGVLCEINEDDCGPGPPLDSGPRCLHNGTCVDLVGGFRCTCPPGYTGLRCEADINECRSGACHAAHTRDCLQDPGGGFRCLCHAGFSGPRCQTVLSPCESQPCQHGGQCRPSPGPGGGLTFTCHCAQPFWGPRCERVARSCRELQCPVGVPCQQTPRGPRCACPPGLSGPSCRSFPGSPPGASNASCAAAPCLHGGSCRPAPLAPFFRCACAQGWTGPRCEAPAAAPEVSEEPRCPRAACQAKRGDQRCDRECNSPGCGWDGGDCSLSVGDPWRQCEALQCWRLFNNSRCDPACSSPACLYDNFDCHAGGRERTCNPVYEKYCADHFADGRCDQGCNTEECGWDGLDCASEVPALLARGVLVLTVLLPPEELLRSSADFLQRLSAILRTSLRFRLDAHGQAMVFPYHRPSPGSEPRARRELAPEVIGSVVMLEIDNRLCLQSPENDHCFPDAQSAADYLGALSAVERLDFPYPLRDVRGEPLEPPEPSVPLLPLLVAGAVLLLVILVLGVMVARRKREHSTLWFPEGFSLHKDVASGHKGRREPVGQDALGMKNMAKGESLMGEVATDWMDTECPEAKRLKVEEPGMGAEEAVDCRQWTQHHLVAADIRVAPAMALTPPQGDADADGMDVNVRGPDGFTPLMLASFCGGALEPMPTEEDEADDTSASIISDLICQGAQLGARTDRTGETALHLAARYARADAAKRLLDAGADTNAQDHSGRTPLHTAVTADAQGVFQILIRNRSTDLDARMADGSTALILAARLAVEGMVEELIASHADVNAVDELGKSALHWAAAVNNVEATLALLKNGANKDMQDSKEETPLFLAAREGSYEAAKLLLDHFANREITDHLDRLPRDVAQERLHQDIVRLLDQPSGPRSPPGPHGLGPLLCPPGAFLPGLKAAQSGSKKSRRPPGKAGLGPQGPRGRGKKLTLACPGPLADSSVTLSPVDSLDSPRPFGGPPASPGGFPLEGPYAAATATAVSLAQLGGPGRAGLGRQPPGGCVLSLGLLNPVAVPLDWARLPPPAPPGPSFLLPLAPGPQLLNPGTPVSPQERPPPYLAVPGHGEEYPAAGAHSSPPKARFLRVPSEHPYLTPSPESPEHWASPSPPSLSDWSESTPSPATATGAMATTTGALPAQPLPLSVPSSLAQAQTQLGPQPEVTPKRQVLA
Chain of Follistatin-related protein 3 (Homo sapiens) (O95633 whole entry, looked up): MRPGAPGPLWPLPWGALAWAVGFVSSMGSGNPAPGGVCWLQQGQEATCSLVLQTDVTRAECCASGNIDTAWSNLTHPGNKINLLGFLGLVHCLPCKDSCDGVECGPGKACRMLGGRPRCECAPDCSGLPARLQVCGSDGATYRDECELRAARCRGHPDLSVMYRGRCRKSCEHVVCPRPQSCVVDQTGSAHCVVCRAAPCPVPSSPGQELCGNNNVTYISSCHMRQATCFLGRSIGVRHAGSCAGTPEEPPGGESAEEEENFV
Chain of Torsin-1A-interacting protein 2 (Homo sapiens) (Q8NFQ8 whole entry, looked up): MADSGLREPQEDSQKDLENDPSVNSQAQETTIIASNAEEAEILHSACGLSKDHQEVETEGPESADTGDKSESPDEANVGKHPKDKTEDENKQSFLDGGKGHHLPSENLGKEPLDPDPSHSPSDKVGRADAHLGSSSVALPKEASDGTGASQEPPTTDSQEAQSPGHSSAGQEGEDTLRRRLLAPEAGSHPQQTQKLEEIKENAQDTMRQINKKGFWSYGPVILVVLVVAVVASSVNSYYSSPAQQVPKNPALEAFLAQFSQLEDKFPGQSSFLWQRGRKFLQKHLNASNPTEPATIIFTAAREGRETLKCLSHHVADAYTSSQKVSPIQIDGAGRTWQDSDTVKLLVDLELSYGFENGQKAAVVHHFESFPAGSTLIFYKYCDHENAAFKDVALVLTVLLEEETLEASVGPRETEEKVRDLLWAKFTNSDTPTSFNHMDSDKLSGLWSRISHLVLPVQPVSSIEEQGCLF

Consider `COc1ccccc1CN1C(=O)c2ccccc2[C@](Cc2ccccc2I)(C(=O)O)[C@@H]1c1ccc(CO)cc1`, for which the composite z-score in assay [1] is 1.51; in [5] it was 2.45; in [7] it was -0.0031; in [8] it was 0.653; in [9], 1; in assay [10], 0.554. The composite z-score came out at 1.19 in assay [11]; 0.552 in [12]; 0.485 in assay [13]; 1.2 in assay [15]; 0.941 in assay [16]; 0.719 in assay [17]. Besides, the composite z-score in assay [18] stood at 0.993; in assay [19], 0.441; in assay [20] it was 0.933. The z-score is 0.443 (inactive) in [2]; 0.812 (inactive) in assay [3]; -0.0193 (inactive) in [4]; 1.28 (inactive) in assay [6]; -0.498 (inactive) in assay [14].

With `COc1ccc([Si](C)(C)[C@H]2[C@H](CC(=O)N(CCO)Cc3ccccc3)O[C@@]3(C(=O)N(C)c4c(Br)cc(C)cc43)[C@@H]2C)cc1`, the composite z-score in assay [1] was 1.46; in assay [5], 1.25; in assay [7] it was 0.0256; in assay [8], 1.79; in assay [9], 0.758; in [10], -0.126. The composite z-score in assay [11] is 0.827; in [12] it was -0.0876; in assay [13], -0.356; in assay [15], 0.968; in assay [16] it was 0.691; in [17] it was 1.19. Further, the composite z-score in assay [18] was 1.18; in assay [19], 0.766; in [20], 0.611. Besides, the z-score is -1.62 (inactive) in assay [2]; -1.59 (inactive) in assay [3]; 1.93 (inactive) in assay [4]; 0.114 (inactive) in [6]; -1.34 (inactive) in assay [14].

For the compound `COc1ccc(C#Cc2ccc3c(c2)[C@]2(C(=O)N3)[C@H](c3ccc(OCCO)cc3)N3[C@H](c4ccccc4)[C@H](c4ccccc4)OC(=O)[C@H]3[C@@H]2C(=O)NC[C@H](O)c2ccccc2)cc1`, the composite z-score was 1.57 in [1]; 3.08 in assay [5]; -0.0977 in [7]; 0.447 in assay [8]; 1.08 in [9]; -0.0152 in assay [10]. Besides, the composite z-score in assay [11] is 0.614; in [12], 0.0477; in [13] it was -0.0975; in assay [15], 0.882; in [16] it was 0.72; in [17], 0.342. For the same compound, the values for the composite z-score in [18], in assay [19] and in assay [20] were 1.08, 0.301 and -0.177, respectively. The z-score in assay [2] is 4.38 (inactive); in assay [3] it was 2.39 (inactive); in [4], 4.82 (inactive); in [6], 1.16 (inactive); in [14] it was -0.124 (inactive).

For the compound `CCOC(=O)C[C@H]1[C@H](OC(=O)c2ccc(C(=O)c3ccccc3)cc2)[C@@H](NC(=O)CC(C)C)c2cc(OCCCO)ccc2N1C(=O)c1ccccc1`, the composite z-score turned out to be 1.34 in assay [1]; 2.03 in [5]; 0.0769 in assay [7]; 0.937 in assay [8]; 0.961 in [9]; 0.0807 in [10]. The composite z-score in [11] is 0.449; in assay [12], -0.0013; in assay [13] it was -0.345; in assay [15] it was 0.515; in [16], 0.972; in assay [17] it was 0.141. The composite z-score was determined as 1.17 in assay [18], 0.95 in assay [19] and 0.158 in assay [20]. The z-score was -0.327 (inactive) in assay [2]; -0.333 (inactive) in assay [3]; 0.276 (inactive) in [4]; -0.747 (inactive) in assay [6]; -0.958 (inactive) in assay [14].

For `CCCCC[C@H]1OC[C@@]23C=C(Br)[C@@H](CC12)[C@@]1(CO1)C3=O` (stereo not given in full), the composite z-score was 0.915 in assay [1]; 0.24 in [5]; -0.231 in assay [7]; 0.483 in assay [8]; 0.0322 in assay [9]; -0.122 in assay [10]. The composite z-score in assay [11] is -0.501; in [12], -0.323; in assay [13], -0.515; in assay [15], 0.106; in [16], -0.0067; in [17], 0.0985. Further, the composite z-score in assay [18] is -0.0915; in [19], 0.103; in assay [20] it was 0.0936. For the same compound, the z-score in assay [2] is -1.01 (inactive); in [3], -6.44 (inactive); in [4], -0.76 (inactive); in assay [6], -0.971 (inactive); in assay [14], 0.424 (inactive).
